# PostGolgi yeast: growth inhibition of a yeast mutant, post-Golgi transport screen; post-Golgi transport phenotypic cell assay; inhibition, % at 10 µM; hit rate 0.9% among 98,000;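 note: yeast cells grown in 1536-well plates; yeast grown about 18 h at 30C before absorbance read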
# CYP2C19 act: activators of human cytochrome P450 2C19; AID 1025; 96,000 tested, under 10 active; activation factor at 5 µM; P33261; recombinant CYP2C19, luciferin-H EGE luminescence; hits give high values; 0 = fully inhibited enzyme, 1 = untreated enzyme;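 active = activation factor of at least 2 at 5 µM in the primary screen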;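 note: 0 = wells with 2.5 mM tranylcypromine and 1 = vehicle-only wells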
# Target sequence (P33261 whole entry, looked up): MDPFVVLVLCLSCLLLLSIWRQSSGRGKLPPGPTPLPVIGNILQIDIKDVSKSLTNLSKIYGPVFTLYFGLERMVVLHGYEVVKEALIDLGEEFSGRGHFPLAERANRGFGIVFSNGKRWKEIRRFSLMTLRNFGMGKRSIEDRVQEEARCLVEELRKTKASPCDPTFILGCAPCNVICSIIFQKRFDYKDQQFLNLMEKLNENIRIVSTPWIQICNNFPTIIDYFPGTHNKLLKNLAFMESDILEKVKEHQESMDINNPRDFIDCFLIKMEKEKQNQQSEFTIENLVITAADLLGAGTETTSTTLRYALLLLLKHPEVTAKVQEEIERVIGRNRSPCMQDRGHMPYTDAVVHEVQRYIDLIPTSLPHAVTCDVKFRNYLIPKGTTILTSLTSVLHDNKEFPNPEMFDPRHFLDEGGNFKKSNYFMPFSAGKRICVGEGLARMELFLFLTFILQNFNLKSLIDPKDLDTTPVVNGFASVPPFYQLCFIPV
# CYP2C9 activ: increases human cytochrome P450 2C9 activity | recombinant CYP2C9, luciferin-H conversion, luminescence; hits give high values; factor 1 = untreated enzyme, 0 = blocked | activation factor at 5 µM | hit rate 1.4% among 96,000;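 active = activation factor of 2 or more for CYP2C9 at a 5 µM dose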;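 note: 0 = sulfaphenazole-blocked wells and 1 = vehicle-only wells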
# CYP2C19 inhib: blocks human cytochrome P450 2C19; CYP2C19 Supersomes, luciferin-H EGE luminescence, 30 min; inhibition, % at 5 µM; hit rate 21% among 96,000; P33261;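 active = CYP2C19 inhibition above a set limit at 5 µM in the primary screen, cut at about 50% in these data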;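 note: plate controls were negative control wells for no effect and 2.5 mM tranylcypromine positive control for full effect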
# PostGolgi ctrl: inhibits growth of the yeast control strain; inhibition, % at 10 µM; efflux-deficient yeast background strain, growth absorbance A615, 16 h; hit rate 5% among 98,000; AID 738
# CYP2C9 inh: inhibitors of human CYP2C9. hit rate 20% among 96,000. P11712. AID 777. inhibition, % at 5 µM. CYP2C9 Supersomes, luciferin-H conversion, luminescence;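 active = blocking of liver enzyme CYP2C9 beyond about 50% at 5 µM, limit read from the data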
# * hit, by the source's call; x = no result given. Sampled rows, rich in hits. Any-hit rate of the full collection: about 32%. Cut-off read from the data, not from the text of the source, unless noted: active = inhibition above about 30%; inactive = the rest.
SMILES,PostGolgi yeast,CYP2C19 act,CYP2C9 activ,CYP2C19 inhib,PostGolgi ctrl,CYP2C9 inh
Cc1cc(C(=O)Cn2nnc(-c3ccc(Cl)cc3)n2)c(C)n1CC1CCCO1 (stereo not drawn),22,x,x,x,33*,x
CCCC(=O)Nc1cc(Cl)ccc1N1CCN(C(=O)CC)CC1,9,0.1,0.2,86*,3,85*
Fc1ccc(OCc2nn3cnnc3s2)cc1,-3,0.2,1,79*,7,0
O=c1c2[nH]c3ccc(Br)cc3c2ncn1CCCn1ccnc1,33*,0.2,0.1,82*,23,89*
CCOC(=O)c1cnc(-n2cc(C)cn2)nc1Nc1ccccc1OC,-2,1,0.9,-2,6,7
CCOc1ccc(CN2CCNC(=O)C2CC(=O)OC)cc1 (stereo not drawn),8,1.2,1.1,-15,0,-12
CCSc1nnc(NC(=O)CN(C)S(=O)(=O)c2ccc(F)cc2)s1,-7,0.2,0.2,81*,-4,75*
COc1ccc(Br)cc1CNC(=O)CCN1C(=O)COc2ccccc21,23,0.2,1.1,81*,19,-8
Nc1cc(-c2ccccc2)nn1Cc1ccc(Cl)cc1,0,0.1,0.2,93*,4,75*
Cc1sc2ncn(CC(=O)N(CC(=O)NC3CCCC3)Cc3cccs3)c(=O)c2c1C,1,0.8,0.4,24,10,56*
Cc1ccc(S(=O)(=O)N2CCN(S(=O)(=O)N3CCCCC3)CC2)cc1,-3,1.1,1.1,-6,1,-5
CCOC(=O)c1c(NC(=O)c2cc(C(C)C)on2)sc(C(C)=O)c1C,8,0.9,0.8,13,13,23
O=C(Cn1nnc(-c2ccccc2)n1)NCc1ccco1,14,0.4,1.1,61*,7,-12
Cc1ccccc1NC(=S)NC(NC(=O)N(C)C)C(Cl)(Cl)Cl (stereo not drawn),-3,0.7,0.5,33,6,46
O=C(Nc1nc2ccccc2s1)C1CC(=O)N(c2ccc(Cl)cc2)C1 (stereo not drawn),14,0.8,0.5,20,40*,54*
O=C(NNc1nc(-c2ccccc2)cs1)c1ccccc1,1,0.6,0.5,40,-4,53*
Cc1cccc(C)c1NC(=O)C1C2C=CC(C2)C1C(=O)NCc1ccccn1 (stereo not drawn),-1,1,1,4,0,-1
COc1ccc(OC)c(Nc2nc(-c3sc(C)nc3C)cs2)c1,0,0.1,0.2,85*,48*,80*
O=c1c2[nH]c3ccccc3c2ncn1CCCn1ccnc1,2,0.7,0.3,30,6,72*
CCSc1oc(-c2ccccc2)nc1S(=O)(=O)c1ccccc1,-8,1,1.8,4,25,-82
CCOc1ccccc1NC(=O)CC1NCCNC1=O (stereo not drawn),5,0.8,1.1,15,15,-14
COc1ccccc1NCc1nnc(SCC(=O)N/N=C/c2ccco2)n1-c1ccc(Cl)cc1Cl,-3,0.6,0.8,44,25,22
CCn1c(SCc2nc3ccccc3[nH]2)nnc1-c1ccncc1,1,0.1,0.8,93*,10,20
COc1cc2oc3ccccc3c2cc1N(CC(=O)N1CCCCC1)S(=O)(=O)c1ccc(C)cc1,-3,1,0.6,1,43*,38
Cc1cccc(NC(=O)c2cc(S(=O)(=O)NCc3ccco3)ccc2F)c1C,0,0.8,0.9,20,3,13
SMILES,PostGolgi yeast,CYP2C19 act,CYP2C9 activ,CYP2C19 inhib,PostGolgi ctrl,CYP2C9 inh
O=C(c1cnc2ccccn2c1=O)N1CCc2ccccc21,16,1,1.4,4,5,-35
O=C(c1ccc(Br)s1)N1CCN(Cc2ccc3c(c2)OCO3)CC1,-19,0.6,0.6,40,13,44
O=c1[nH]c(NCCO)nc2c1C1(CCCCC1)Cc1ccccc1-2,-2,1,0.9,-1,31*,6
CCn1nc(C(=O)OCC(=O)c2cc(C)n(Cc3cccs3)c2C)c2ccccc2c1=O,-25,0.2,0.6,80*,42*,40
COc1ccc(C(=O)Nc2ccccc2C(=O)NC(C)C)cc1OC,16,0.9,0.6,5,-2,36
c1csc(Cc2nn3c(-c4ccncc4)nnc3s2)c1,6,0,0.2,98*,1,80*
COc1ccc(Cc2nc(-c3ccccn3)no2)cc1,1,0.8,1,25,-7,4
CS(=O)(=O)N(CC(=O)NCC1CCCO1)c1cc(Cl)ccc1Cl (stereo not drawn),8,0.8,0.9,24,1,14
COc1ccc(CCNC(=O)c2cc(CC(C)C)on2)cc1OC,-2,0.8,0.8,19,15,18
O=C1CCC(=O)N1CNc1cccnc1,3,1,1,-2,-3,-3
CCCCn1nc(CC(=O)O)c2ccccc2c1=O,7,0.3,1,69*,1,3
C=CCn1c(SCc2ccccc2)nnc1-c1cccnc1,-2,0.6,1,36,6,-4
COC(=O)c1ccc(COc2ccc(-c3nn[nH]n3)cc2)cc1,2,0.7,0.6,30,9,39
CCCNC(=O)N[C@@H](CCSC)C(=O)OC,6,0.7,0.9,33,-11,12
C=C(C)COc1ccc(-c2n[nH]c(C)c2-c2ccc(OC)cc2)c(O)c1,-3,0.5,0.5,45,23,47
COc1cc2cc(C(=O)O)[nH]c2c(OC)c1OC,8,1.1,1,-11,14,-1
O=C(NC1CCCCC1)c1ccc(Cn2cc(Cl)cn2)cc1,0,1,0.7,-1,11,27
Cc1cc(C)c2c(n1)sc1c(=O)n(Cc3ccccc3Cl)nnc12,4,0.7,0.8,31,40*,20
CC(C)c1ccc(NC(=O)C2C3C=CC4(CN(CCCN5CCOCC5)C(=O)C24)O3)cc1 (stereo not drawn),5,0.9,1.3,7,7,-25
CC(=O)c1cccc(NC(=O)C2CCN(S(=O)(=O)c3cccs3)CC2)c1,0,0.1,0.3,92*,-4,68*
COc1ccc(CC(=O)Nc2ccc(-c3nnc(-c4ccccc4)o3)cc2)cc1OC,-7,0.9,0.8,14,8,25
O=C(O)CCCC(=O)NCc1ccccn1,2,1,1,1,1,2
C=CCC(C#Cc1ccccc1)[N+](C)(C)CC=C (stereo not drawn),3,1,1.1,2,5,-13
CC1(C)Cc2ccccc2C(NNC(=O)c2ccncc2)=N1,-4,1,1,0,7,-2
CC(=O)Nc1ccc(S(=O)(=O)N(C)CC(=O)Nc2ccccc2N2CCOCC2)cc1,0,0.9,1.3,13,4,-34
O=C(CSCC(=O)N1CCCCC1)OCC(=O)c1c[nH]c2ccccc12,-11,0.3,1.7,69*,-1,-75
Cc1cc(=O)oc2cc(NC(=O)C3COc4ccccc4O3)ccc12 (stereo not drawn),16,0.9,1.1,10,0,-9
